A selection: hits, their analogues and other compounds. The true share with any hit is near 4.8%.
SMARCA2 act: increases SMARCA2 function in MMTV reporter cells. MG213 cells, MMTV-luciferase reporter, dexamethasone, overnight. activation, % at 9.1 µM. actives 1% (n = 370,000). AID 652017; in the data active = activation above about 7.8%;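 also: 0% = vehicle wells and 100% = reference activator wells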
hcDAF-12 act: activators of H. contortus DAF-12 nuclear receptor; HEK293 hcDAF-12 lit1-tk-luc reporter, luminescence; 0% DMSO, 100% Δ7-dafachronic acid; activation, % at 6.8 µM; actives 1.4% (n = 370,000);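 active = activation above the mean of all tested compounds plus 3 SD, cut at about 5.5% in these data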;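 also: 100% = response to 3 µM Δ7-dafachronic acid high control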
DAX1 inh-1: NR0B1 (DAX1) inhibition; P51843; HEK293 Gal4-DAX1 luciferase reporter, luminescence; actives 0.99% (n = 340,000); inhibition, % at 6.75 µM;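 active = inhibition above the mean over all tested compounds plus 3 SD, cut at about 4.2% in these data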;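 also: 0% = DAX1-transfected cells with DMSO and 100% = empty-vector control cells with DMSO; inhibition shows as a rise in luminescence from relieved DAX1 repression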
DAX1 inh-2: blocks DAX1 repression of SF-1 activated StAR promoter. HEK293T StAR-luciferase reporter, SF-1/DAX-1 repression relief. inhibition, % at 6.8 µM. actives 1.1% (n = 370,000);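 active = inhibition above the mean over all tested compounds plus 3 SD, cut at about 3.6% in these data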;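 also: 0% = DAX-1 cells with DMSO and 100% = cells lacking DAX-1 with DMSO; higher inhibition means more luminescence from relief of DAX-1 repression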
ssDAF-12 act: activates DAF-12 receptor from parasite S. stercoralis; HEK293 ssDAF-12/GRIP1 lit1-tk-luc reporter, luminescence; % of 3 µM dafachronic acid response; activation, % at 6.8 µM; actives 1% (n = 370,000); AID 652126;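 active = activation above the mean over all tested compounds plus 3 SD, cut at about 0.9% in these data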;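 also: 0% = DMSO-only wells and 100% = 3 µM delta7-dafachronic acid wells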
hgDAF12 agonist: hgDAF-12 agonism, primary luciferase screen; actives 1.8% (n = 370,000); HEK293 GAL4-hgDAF12 UAS-luciferase reporter, agonist luminescence; normalized to butyrate control; activation, % at 6.8 µM;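 active = activation above a cutoff set at the mean of all screened compounds plus 3 SD, cut at about 10% in these data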;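 also: 0% = DMSO wells and 100% = sodium butyrate wells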
DAX1 conf: NR0B1 (human) inhibition, confirmation; AID 652134; HEK293T StAR-promoter luciferase reporter, SF-1/DAX-1 repression; inhibition, % at 6.8 µM; shares compounds with DAX1 inh-2; actives 87% (n = 2,400);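 active = inhibition above the average of every tested compound plus 3 SD, cut at about 3.8% in these data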;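 also: 0% = DAX-1 cells with DMSO and 100% = no DAX-1 control cells with DMSO; active compounds raise luminescence by relieving repression of the StAR reporter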
SF1 AF2mut Luc: nonselective inhibitor or artifact in SF-1 mutant DAX1 counter-screen; shares compounds with DAX1 inh-2; HEK293 StAR-luciferase, SF-1 AF2 mutant, luminescence; inhibition, % at 6.8 µM; actives 78% (n = 2,400); AID 652136;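 active = inhibition above the mean of all tested compounds plus 3 SD, cut at about 3% in these data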;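 also: 0% = DAX-1 transfected cells with DMSO and 100% = cells without DAX-1 with DMSO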
LXRb hcDAF ctr: LXR-beta agonism as hcDAF-12 counter-screen | activation, % at 6.8 µM | AID 743027 | 3,400 tested, under 10 active | shares compounds with hcDAF-12 act | HEK293 Gal4-LXR tk-luc reporter, luminescence, 24 h; normalized: DMSO 0%, positive control 100%;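 active = mean percent activation of the reporter above a cutoff set as the average over tested compounds plus their standard deviation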
Target sequence (P55055 whole entry, looked up, the tested form may be a part): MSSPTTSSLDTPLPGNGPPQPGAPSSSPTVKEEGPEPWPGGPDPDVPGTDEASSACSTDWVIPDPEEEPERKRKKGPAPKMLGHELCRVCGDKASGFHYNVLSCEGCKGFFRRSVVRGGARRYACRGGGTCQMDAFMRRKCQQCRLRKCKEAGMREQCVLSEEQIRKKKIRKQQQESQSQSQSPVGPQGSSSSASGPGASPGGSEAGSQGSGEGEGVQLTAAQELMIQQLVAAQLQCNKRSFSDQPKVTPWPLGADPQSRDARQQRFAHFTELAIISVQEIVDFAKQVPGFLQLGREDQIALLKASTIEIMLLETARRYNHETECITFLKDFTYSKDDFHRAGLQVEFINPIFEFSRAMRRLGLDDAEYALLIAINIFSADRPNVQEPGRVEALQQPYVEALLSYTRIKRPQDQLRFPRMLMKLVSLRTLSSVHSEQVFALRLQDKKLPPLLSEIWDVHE
hcDAF12 ag: confirmation of H. contortus DAF-12 agonists; shares compounds with hcDAF-12 act; HEK293 hcDAF-12 lit1-tk-luc reporter, luminescence; % of Δ7-dafachronic acid response; activation, % at 6.8 µM; actives 61% (n = 3,400); AID 743032;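 active = mean activation across triplicate tests above the threshold derived from the earlier primary screen, cut at about 5.5% in these data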;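 also: 0% = DMSO only wells and 100% = 3 µM Δ7-dafachronic acid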
hgDAF12 conf: confirmation of H. glycines DAF-12 agonists; HEK293 GAL4-hgDAF12 luciferase reporter, agonist mode; percent of butyrate response; actives 80% (n = 3,300); AID 743050; activation, % at 6.8 µM; shares compounds with hgDAF12 agonist;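 active = mean activation over triplicate wells above the hit cutoff derived from the earlier primary screen, cut at about 11% in these data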;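 also: 0% = DMSO low control and 100% = 2 mM sodium butyrate high control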
LXR ag 2: activates human LXR-beta, counter-screen for DAF-12 agonists. HEK293 Gal4-LXR luciferase reporter, 24 h. 3,300 tested, under 10 active. activation, % at 6.8 µM. shares compounds with hgDAF12 agonist;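 active = mean activation of the triplicate above a set limit carried over from the primary screen, none filed active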
* marks the source's active call; other numbers are inactive results; . = not tested or not shown.

SMILES	SMARCA2 act	hcDAF-12 act	DAX1 inh-1	DAX1 inh-2	ssDAF-12 act	hgDAF12 agonist	DAX1 conf	SF1 AF2mut Luc	hgDAF12 conf	LXR ag 2	others
CN(c1ccc(O)cc1)c1nc(-c2cccs2)cs1	2	5	1	7.7*	1	19*	8.7*	3.6*	14*	1
C=CCN1C(=O)[C@@H](CC(=O)N2CCCCC2)[C@]2(C(=O)OC)CCCCC=C12	-2	-2	.	1	-1	-2	.	.	.	.
COc1ccc(S[C@]2(C(=O)N(C)C)CC(=O)N(c3ccc(C#N)cc3)[C@@H]2c2ccc(OC)cc2)cc1	2	1	.	-1	-1	0	.	.	.	.
Cc1ccsc1C(=O)NN=C1CCCCCC1	4	9.2*	1	15*	1.8*	15*	4.7*	3.4*	13*	1	LXRb hcDAF ctr=0;hcDAF12 ag=1
Cc1ccccc1NC(=O)c1cccc2c1-c1ccccc1C2=O	-5	0	.	-1	-2	0	.	.	.	.
Cc1ccc2oc(-c3cccc(N)c3)nc2c1	4	14*	0	6.4*	2.5*	23*	16*	8.2*	23*	1	LXRb hcDAF ctr=1;hcDAF12 ag=10*
Cc1cc(C)n2cc(COc3ccc4ccccc4c3)nc2n1	3	8.0*	2	6.3*	1	17*	15*	8.8*	17*	1	LXRb hcDAF ctr=1;hcDAF12 ag=6
C=CCN(CC#CC1=CCCCC1)Cc1ccccc1	7	-2	.	0	-1	2	.	.	.	.
COc1ccc(OC)c(CN2C(=O)CCCCC2(C)c2nnnn2C2CCCC2)c1 (configuration not stated)	-3	-2	.	0	-2	0	.	.	.	.
O=C(c1cc(-c2cccc(O)c2)on1)N1CCCCC1	6	6.9*	1	8.8*	0	22*	14*	7.1*	14*	1	LXRb hcDAF ctr=2;hcDAF12 ag=5
COc1ccc(/C=C2\SC(=O)N(CCNC(=O)C3CC4C=CC3C4)C2=O)cc1 (configuration not stated)	5	3	3	5.5*	0	21*	8.6*	4.3*	23*	1
Nc1c(C(=O)Nc2ccc(Cl)cc2)oc2ccccc12	4	22*	4.3*	6.4*	2.2*	20*	15*	11*	24*	1	LXRb hcDAF ctr=2;hcDAF12 ag=16*
C[C@@H]1CCCN1c1ccc2c(c1)OCCCN(C1CC1)S2(=O)=O	-2	0	.	-1	-1	-2	.	.	.	.
